Reference: PubChem BioAssay (Tox21)
Where “and” joins values, the source holds several entries; their conditions need not be identical. Equal values may be shown once. Values without a mark were called inactive. Inconclusive results are not listed. Entries that show only a call come without a potency. Calls of active or inactive are those of the source. Unless noted, the call rests on the fitted dose curve; in most records, active means well fitted curve in the direction sought with a large enough effect in the repeat runs; inconclusive means weak or mixed curves; inactive means no such curve, though single readings can be large; an effect the other way counts as inactive or inconclusive.

Assays:
[1] = qHTS assay to identify small molecule agonists of the hypoxia (HIF-1) signaling pathway - cell viability counter screen (AID 1224844; calls by dose curve; further: nearly all actives have a fitted effect of over 50% in size; further: potency means the concentration at half of the fitted maximal effect)
Method in brief: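 Luminescent ATP content (CellTiter-Glo, 30 min, room temperature) served as the viability measure in HRE-bla ME-180 cells exposed to compounds for 17 hrs in low-serum medium (0.5% dialyzed FBS).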

[2] = qHTS assay to identify small molecule agonists of H2AX (AID 1224845; active means well fitted activation curve with a large enough effect in the signal ratio in the repeat runs, not every such curve was filed as active; the % refers to the signal ratio; further: potency means the concentration at half of the fitted maximal effect)
Method in brief: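 Wild-type CHO-K1 cells, plated overnight, exposed 3hr at 37C to 15 concentrations (0.76% DMSO final). Lysed, then HTRF anti-pH2AX (S139) cryptate and anti-H2AX-d2 antibodies, 24 hr room temperature; 665/620 nm emission read.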

[3] = qHTS assay to identify small molecule agonists of the hypoxia (HIF-1) signaling pathway (AID 1224846; active means well fitted activation curve with a large enough effect in the signal ratio in the repeat runs, not every such curve was filed as active; the % refers to the signal ratio)
Method in brief: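 Measured by blue/green FRET after loading CCF4-AM: beta-lactamase expressed from a hypoxia response element in ME-180 cells. Test agents were delivered in DMSO and left 17 hrs; cells had been plated 5 hrs earlier in low-serum (0.5% dialyzed FBS) medium.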

[4] = qHTS RealTime-Glo MT Cell Viability Assay in HepG2 cells - 24 hour (AID 1224867); further: nearly all actives have a fitted effect of over 50% in size; further: potency means the concentration at half of the fitted maximal effect
Method in brief: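 Cells + NanoLuc/prosubstrate dispensed (600 cells/well) → 5 h at 37 C/5% CO2 → compounds in DMSO transferred → 40 h incubation at 37 C, luminescence read at 0, 8, 16, 24, 32, 40 h.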

[5] = qHTS RealTime-Glo MT Cell Viability Assay in HEK293 cells - 32 hour (AID 1224868); further: nearly all actives have a fitted effect of over 50% in size; further: potency means the concentration at half of the fitted maximal effect
Method in brief: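 Tox21 10K qHTS, HEK293, 600 cells/well, RealTime-Glo reagent co-dispensed with cells; 5 h preincubation, compound by pintool, 37 C, luminescence at 0–40 h.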

[6] = qHTS RealTime-Glo MT Cell Viability Assay in HepG2 cells - 40 hour (AID 1224870); further: nearly all actives have a fitted effect of over 50% in size; further: potency means the concentration at half of the fitted maximal effect
Method in brief: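 HepG2 cells (600/well) mixed with RealTime-Glo MT reagent, settled 5 h at 37 C/5% CO2 before compound addition. Nonlytic NanoLuc luminescence from viable-cell prosubstrate reduction read repeatedly during 40 h treatment at 37 C.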

[7] = qHTS assay to identify small molecule agonists of H2AX - cell viability counter screen (AID 1224847; calls by dose curve; further: nearly all actives have a fitted effect of over 30% in size; further: potency means the concentration at half of the fitted maximal effect)
Method in brief: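 Read-out: CellTiter-Glo luminescence, 30 min RT. Cells: wild-type CHO-K1, 1000/well, 10% FBS, plated overnight at 37C. Treatment: 15 concentrations, 3 hr, 37C, 0.76% DMSO.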

[8] = qHTS assay to identify small molecule antagonists of the estrogen related receptor (ERR) signaling pathway from Tox21 library (AID 1224848); further: nearly all actives have a fitted effect of over 50% in size; further: potency means the concentration at half of the fitted maximal effect
Method in brief: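 Luminescent reporter read-out (ONE-Glo) from NTP's ERR cell line after 18 h treatment at 37 C with DMSO-dissolved Tox21 compounds; cells pre-plated 6 h beforehand at 2,000 per well.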

[9] = qHTS assay to identify small molecule agonists of the estrogen related receptor (ERR) signaling pathway from Tox21 library (AID 1224849; calls by dose curve; further: nearly all actives have a fitted effect of over 15% in size); details: ERR reporter cell line, ONE-Glo luciferase, 18 h; at 92.4 µM (top of the series) unless noted
Method in brief: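 We plated ERR reporter cells, waited 6 h, added compounds in DMSO by pin tool and incubated them 18 h at 37 C. ONE-Glo was then added and luminescence read after 30 min.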

[10] = A CellTox Green Cytotoxicity Assay to monitor cytotoxicity in HEK293 cells - 0 hour (AID 1224869); further: nearly all actives have a fitted effect of over 50% in size
Method in brief: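 Each value comes from one timepoint of a single continuous run in which HEK293 cells with CellTox Green were exposed to compound for up to 40 h at 37 C, dye fluorescence rising with cell death.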

Compound | Potency [1] | Potency [2] | Potency [3] | Potency [4] | Potency [5] | Potency [6] | Potency [7] | Potency [8] | activity change, positive = activation [9] | Potency [10]
NNC(=O)c1cccc(C(=O)NN)c1 | inactive | inactive | inactive | inactive | inactive | inactive | – | – | – | –
C=CC(=O)OCC(CO)(COC(=O)C=C)COC(=O)C=C | 4.38 µM (active) and 17.4 µM (active) | 14.2 µM (active) | – | 11 µM (active) and 12.3 µM (active) | 3.48 µM (active) | 12.3 µM (active) and 19.5 µM (active) | inactive | 8.66 µM (active) and 13.7 µM (active) | -68.9% and -80.3% | inactive
NC(=NCCCCCCN=C(N)/N=C(\N)Nc1ccc(Cl)cc1)/N=C(\N)Nc1ccc(Cl)cc1 | 24.4 µM (active) | inactive | inactive | – | 8.67 µM (active) [middle of 5 runs] | – | – | – | – | inactive
CCC1OCC(COc2ccc(Oc3ccccc3)cc2)O1 (centres undefined) | inactive | inactive | inactive | – | – | inactive | – | inactive | -1.58% (active) | inactive
CCCCCCCCS(=O)C(C)Cc1ccc2c(c1)OCO2 (centres undefined) | inactive | inactive | inactive | inactive | – | inactive | – | – | – | inactive
Cc1cc(O)c(C(C)(C)C)cc1C(C)(C)C | 43.6 µM (active) | 89.8 µM (active) | – | 43.6 µM (active) | 17.4 µM (active) | – | 50.5 µM (active) | 61.1 µM (active) | -68.9% | inactive
CCCCCCCCOc1ccccc1C(=O)Nc1ccc(C(=O)OCC[N+](C)(CC)CC)cc1 | 7.56 µM (active) | inactive | inactive | – | 19 µM (active) | inactive | 24.7 µM (active) | – | – | –
O=c1[nH]cnc2nc[nH]c12 | inactive | inactive | inactive | inactive | inactive | inactive | – | inactive | 9.65% [at 42.5 µM] | –
CCN(CCC#N)c1ccc(N=Nc2c(Cl)cc([N+](=O)[O-])cc2Cl)cc1 | inactive | inactive | inactive | – | inactive | – | 56.6 µM (active) | – | – | inactive
Cc1[nH]cnc1C[C@H]1CCc2c(C)c3ccccc3n2C1=O | inactive | inactive | – | 38 µM (active) | 23.9 µM (active) | 42.6 µM (active) | 87.6 µM (active) | 26.6 µM (active) | -63.7% | inactive
Cc1nc(-c2ccc3c(c2)CCN(CCC2CCC(NC(=O)/C=C/c4ccc(F)cc4)CC2)CC3)no1 (centres undefined) | inactive | inactive | inactive | inactive | – | inactive | inactive | – | – | inactive
Fc1ccc([C@@H]2CCNC[C@H]2COc2ccc3c(c2)OCO3)cc1 | inactive | inactive | inactive | – | – | – | inactive | – | – | inactive
CC(=O)OCC(C)OC(C)=O (centres undefined) | inactive | inactive | inactive | – | inactive | inactive | – | – | – | inactive
CCCCCCCCCCCCc1ccc(O)cc1 | 24.5 µM (active) | 56.6 µM (active) | – | 49 µM (active) | 43.6 µM (active) | 54.9 µM (active) | 45 µM (active) | 54.5 µM (active) | -63.6% | inactive
CO[Si](CCCNc1ccccc1)(OC)OC | inactive | inactive | inactive | – | inactive | inactive | inactive | – | – | inactive
CCCCCCCC/C=C/CCCCCCCC1=NCCN1CCO | 54.9 µM (active) | inactive | – | 17.4 µM (active) | 19.5 µM (active) | 17.4 µM (active) | 101 µM (active) | 54.5 µM (active) | -79.9% | inactive
CCN(C(=O)N(CC)c1ccccc1)c1ccccc1 | inactive | inactive | inactive | inactive | – | inactive | – | – | -25.8% | inactive
CCCN(CCC)c1c([N+](=O)[O-])cc(C(F)(F)F)c(N)c1[N+](=O)[O-] | 13.8 µM (active) | 35.6 µM (active) | – | 54.8 µM (active) | 19.4 µM (active) | – | 50.4 µM (active) | 30.5 µM (active) | -75.7% | inactive
CCCCCCCCNC(C)C(O)c1ccc(SC(C)C)cc1 (centres undefined) | 19 µM (active) | inactive | – | 13.4 µM (active) | 9.52 µM (active) | 13.4 µM (active) | 43.8 µM (active) | 23.7 µM (active) | -63% [at 42.5 µM] | inactive
Cc1cccc(S(=O)(=O)O)c1C | inactive | inactive | inactive | inactive | inactive | inactive | – | – | – | –
CN(C)c1ccc(SC#N)cc1 | inactive | inactive | inactive | inactive | inactive | inactive | inactive | – | – | –
CCCCCOC(=O)CCCC | inactive | inactive | inactive | – | inactive | inactive | inactive | – | – | –
CCCCCCOC(=O)c1ccc(O)cc1 | inactive | inactive | – | inactive | 43.7 µM (active) and 21.9 µM (active) | inactive | 89.9 µM (active) and 101 µM (active) | inactive | 67.7% (active) and 70.3% (active) | inactive
CN(C)C(=O)C1(N2CCCCC2)CCN(CC[C@@]2(c3ccc(Cl)c(Cl)c3)CN(C(=O)c3ccccc3)CCO2)CC1 | 45.8 µM (active) | 47.2 µM (active) | – | 20.4 µM (active) | 10.2 µM (active) | 18.2 µM (active) | 52.9 µM (active) | 28.6 µM (active) | -73.9% | inactive
